# Measured values: PubChem BioAssay (NCATS)
# Records with an inconclusive call do not appear. The source made the active and inactive calls. The call rests on the fitted dose curve; in most records, active means well fitted cell-killing curve with a large enough effect; inconclusive means small, poorly fitted or top-dose-only effect; inactive means flat fitted curve, though single readings scatter.
# Experiment: Cell Viability - LYMP2-025 (AID 976);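 further: plate controls were DMSO only for no effect and tetraoctylammonium bromide control for full effect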
# Settings: LYMP2-025 lymphoblastoid cell viability; series mostly up to 92.2 µM; activity change, negative = cytotoxicity: at the top concentration
# From the text: NIH Chemical Genomics Center [NCGC]
# NIH Molecular Libraries Screening Centers Network [MLSCN]
# National Institutes of Environmental Health Sciences [NIEHS]
# National Toxicology Program [NTP]
# We have developed a 1536-well cell-based assay for quantitative high throughput screening (qHTS) against a number of cell lines to determine in vitro cytotoxicity of small molecules. This particular assay uses a human lymphoblastoid cell line (LYMP2-025) purchased from Coriell Institute for Medical Research.
# NCGC Assay Protocol Summary:
# The CellTiter-Glo luminescent cell viability assay (Promega) is a homogeneous method to measure the number of viable cells in culture. The end point readout of this assay is based on quantitation of intracellular ATP, an indicator of metabolic activity, using the luciferase reaction. Luciferase catalyzes the oxidation of beetle Luciferin to oxyluciferin and light in the presence of ATP. The luminescent signal is proportional to amount of ATP present.
# Using the CellTiter-Glo luminescent cell viability assay, the amount of cellular ATP was measured in the lymphoblastoid cell line with complete culture medium following compound treatment for 24 hours. The assay was performed in opaque white Kalypsys 1536-well plates. In the screen, tetraoctylammonium bromide was used as positive control. Library compounds were measured for their ability to cause acute toxicity in the cell line, as reflected by a decrease in intracellular ATP levels, in a concentration-dependent manner. […] AC50 values were determined from concentration-response data modeled with the standard Hill equation.
# qHTS protocol for CellTiter Glo lymphoblastoid cellular assay
# [Step] [Parameter] [Value] [Description]
# 1. Reagent; 5 uL; 2500 lymphoblastoid cells/well
# 2. Time; 5 hr; 37 C incubation
# 4. Controls; 23 nL; Tetraoctylammonium bromide 6.4pM to 92 uM
# 5. Time; 24 hr; 37 C incubation
# 6. Reagent; 5 uL; CellTiter Glo reagent
# 7. Time; 30 min; Room Temperature
# 8. Detection; Luminescence; Viewlux plate reader
# Keywords: cell viability, cytotoxicity, lymphoblastoid cell line, luminescence, NTPHTS, NTPHTS_NCGC, NIEHS, DSSTox, MLSMR, MLSCN, NIH Roadmap, qHTS, NCGC
row,SMILES,"activity change, negative = cytotoxicity"
1,Cc1ccc2nc(-c3ccc(N)cc3)sc2c1S(=O)(=O)O,-13.1% (inactive)
2,O=C(O)CNC(=O)c1ccc([N+](=O)[O-])cc1,2.3% (inactive)
3,CSc1ccc(C=O)cc1,-8.02% (inactive)
4,BrC(Br)C(Br)Br,1.14% (inactive)
5,O=Cc1c(Cl)cccc1Cl,-6.15% (inactive)
6,Cc1cccc([N+](=O)[O-])c1C(=O)O,-7.35% (inactive)
7,Cc1ccc(C#N)cc1,-2.51% (inactive)
8,CC(C)N=C=NC(C)C,1.08% (inactive)
9,Cc1ccc2ccccc2c1[N+](=O)[O-],0.39% (inactive)
10,Cc1ccc2c(c1[N+](=O)[O-])C(=O)c1ccccc1C2=O,-14.9% (inactive)
11,CCOc1ccccc1N,-5.91% (inactive)
12,C=CCCCCCC,-9.57% (inactive)
13,CC(C)(C)OCC1CO1 (stereo not given),-5.5% (inactive)
14,C1CCC2OC2C1 (stereo not given),-7.78% (inactive)
15,CCCCCCO,-5.83% (inactive)
16,CC(C)c1ccccc1,-11.4% (inactive)
17,[O-]/[N+](=N\O)c1ccccc1,-3.21% (inactive)
18,FC(F)(F)c1cccc(Cl)c1,-1.96% (inactive)
19,CCc1ccccc1,-5.16% (inactive)
20,Cc1ccc2ncccc2c1,-2.45% (inactive)

row,SMILES,"activity change, negative = cytotoxicity"
1,N#Cc1ccccc1,-14.2% (inactive)
2,O=C(O[C@@H](C(=O)O)[C@@H](OC(=O)c1ccccc1)C(=O)O)c1ccccc1,-2.27% (inactive)
3,C=C(C)OC(C)=O,4.07% (inactive)
4,N#CC1(O)CCCCC1,-19.8% (inactive)
5,CCCCC(CC)CO (stereo not given),-0.421% (inactive)
6,O=Cc1ccc(CO)o1,-4.12% (inactive)
7,Nc1ccccc1S(=O)(=O)O,-13.3% (inactive)
8,CCc1ccccc1O,4.93% (inactive)
9,Cc1ccccc1C(=O)O,-4.23% (inactive)
10,COCCOC(=O)c1ccccc1C(=O)OCCOC,-10.8% (inactive)
11,NC=O,0.451% (inactive)
12,CCCCCO,-14.9% (inactive)
13,CC(=O)C1(C)CC2=C(CCCC2(C)C)CC1C (stereo not given),-5.36% (inactive)
14,CC(C)C=O,-8.2% (inactive)
15,CC(=O)Nc1ccc(C)cc1,-10.1% (inactive)
16,Cc1ccc(CO)cc1,-12.6% (inactive)
17,Nc1cccc2c(=O)[nH][nH]c(=O)c12,-9.16% (inactive)
18,C=C(C)C(=O)OCCCCCC,-12.9% (inactive)
19,CN(C)CCCCl,-21.5% (inactive)
20,O=[N+]([O-])c1cccc(Cl)c1,2.37% (inactive)
